Compounds without any hit were thinned out: in the full panel of roughly 83,000, 20% have a hit.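 48-hour exposure, single concentration, 96-well plates; percent growth endpoint where 0 means no net growth. Active: below 10.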 The source made the active and inactive calls.
How the values were obtained:
Assay in all cases: NCI-60 one-dose screen, 48 h (100 = growth as untreated, 0 = no growth, -100 = all killed)
Conditions in all cases: 10 µM unless noted
[1] = tested on: DU-145 prostate
[2] = tested on: K-562 leukemia
[3] = tested on: MALME-3M melanoma
[4] = tested on: MDA-MB-231 breast
[5] = tested on: RXF 393 renal
[6] = tested on: SF-268 CNS
[7] = tested on: SF-295 CNS
[8] = tested on: SF-539 CNS
[9] = tested on: UACC-257 melanoma
[10] = tested on: M14 melanoma
[11] = tested on: HCT-15 colon
[12] = tested on: HT29 colon
[13] = tested on: SNB-75 CNS
[14] = tested on: SNB-19 CNS
[15] = tested on: PC-3 prostate
[16] = tested on: SK-MEL-5 melanoma
[17] = tested on: UACC-62 melanoma
[18] = tested on: LOX IMVI melanoma
[19] = tested on: SK-MEL-28 melanoma
[20] = tested on: U251 CNS

Measured: growth

COc1cccc(-c2nc3sccn3c2-c2ccnc(NCCNS(=O)(=O)c3cccc(Cl)c3)c2)c1
inactive: [1] 44.1% | [2] 25.3% | [3] 63.2% | [4] 68.3% | [5] 47.5% | [6] 42.7% | [7] 33.8% | [8] 72.6% | [9] 58% | [10] 48.4% | [11] 37.8% | [12] 45.7% | [13] 36.6% | [14] 65% | [15] 20.2% | [16] 20.2% | [17] 12.1% | [18] 46.7% | [19] 68.4%

NC(N)=NN=C(c1ccccc1)c1ccccc1
active: [5] -28.4% | [10] -6.76% | [13] -7.05% | [16] 3.67%
inactive: [1] 22.8% | [2] 21.7% | [3] 48.8% | [4] 59.6% | [6] 46.1% | [7] 43% | [8] 19.3% | [9] 64.4% | [11] 30.9% | [12] 11.7% | [14] 47% | [15] 23.8% | [17] 54.8% | [18] 30.8% | [19] 43.1%

Cc1ccc(N(C(=O)CCc2c[nH]c3ccccc23)[C@H](C(=O)Nc2ccc(Cl)cc2)c2cccc([N+](=O)[O-])c2)cc1
inactive: [1] 81.6% | [2] 37.8% | [3] 99% | [4] 75.4% | [5] 95.7% | [6] 70.7% | [7] 105% | [8] 89.7% | [9] 90.1% | [10] 78.4% | [11] 70.7% | [12] 86.5% | [13] 84.1% | [14] 92.2% | [20] 78% | [16] 75.9% | [17] 33.7% | [18] 45.1% | [19] 114%

COc1ccc(C(=O)/C=C/c2c(C(F)(F)F)nc3sccn23)cc1OC
active: [1] -24.6% | [2] -15.1% | [7] -9.31% | [8] -5.52% | [18] 5.55%
inactive: [3] 71.4% | [4] 36.8% | [5] 39.1% | [6] 15.4% | [9] 56.8% | [10] 28.5% | [11] 24.6% | [12] 12.3% | [13] 14.3% | [14] 33% | [15] 53.3% | [16] 31.7% | [17] 20.6% | [19] 52.7%

N#Cc1c2c(nn(-c3ccccc3)c1=O)C(O)=C([N+](=O)[O-])C(c1ccccc1)C2 (stereo not given)
inactive: [1] 26.2% | [2] 41% | [3] 86.1% | [4] 71.1% | [5] 49.7% | [6] 88% | [7] 98.9% | [8] 83% | [9] 87.7% | [10] 86.1% | [11] 54.7% | [12] 94.1% | [13] 90.6% | [14] 84.2% | [15] 80.5% | [16] 92.9% | [17] 84.6% | [18] 17.9% | [19] 96.4%

COc1cccc(-c2nn(-c3ccccc3)cc2-c2ccnc(NCCNC(=O)Nc3ccccc3)c2)c1
inactive: [1] 65.9% | [2] 28.2% | [3] 77.8% | [4] 47.9% | [5] 63.5% | [6] 60.9% | [7] 54.4% | [8] 83.6% | [9] 42.9% | [10] 35.7% | [11] 39.3% | [12] 29.6% | [13] 67.7% | [14] 66.5% | [15] 30.8% | [16] 46.1% | [17] 51.5% | [18] 44.4% | [19] 77.7%

COC1=C(OC)C(=O)C(OC)=C(OC)C1=O
inactive: [1] 101% | [2] 87.2% | [3] 101% | [4] 46.3% | [5] 95% | [6] 94.4% | [7] 97.7% | [8] 114% | [9] 107% | [10] 105% | [11] 108% | [12] 104% | [13] 106% | [14] 99% | [15] 95.5% | [16] 105% | [17] 102% | [18] 90.7% | [19] 105%

CC(=O)OC1CCC2(C)C(=CC3C4CCC(=O)C4(C)CCC32)C1 (stereo not given)
inactive: [1] 101% | [2] 95% | [3] 112% | [4] 98.2% | [5] 115% | [6] 96% | [7] 95.5% | [8] 99.1% | [9] 110% | [10] 98% | [11] 98.2% | [12] 99.7% | [13] 83.8% | [14] 98.6% | [15] 101% | [16] 105% | [17] 101% | [18] 100% | [19] 102%

O=C1Nc2ccccc2/C1=C/c1cn(C(=O)c2ccc(Cl)cc2)c2ccccc12
inactive: [1] 118% | [2] 85.7% | [3] 118% | [4] 77.7% | [5] 130% | [6] 99.9% | [7] 114% | [8] 99.4% | [9] 99.7% | [10] 102% | [11] 92.1% | [12] 110% | [13] 87.7% | [14] 99.1% | [20] 99.4% | [16] 97.7% | [17] 89.3% | [18] 100% | [19] 93%

NC(=S)N/N=C/Cc1ccccc1
inactive: [1] 110% | [2] 88.4% | [3] 119% | [4] 101% | [5] 103% | [6] 105% | [7] 97.7% | [8] 109% | [9] 59.7% | [10] 104% | [11] 87.4% | [12] 94.7% | [13] 110% | [14] 104% | [15] 91.4% | [16] 107% | [17] 108% | [18] 73% | [19] 109%

Cc1ccc(N2CCN(C(=S)c3cccs3)CC2)cc1
inactive: [1] 108% | [2] 89.1% | [3] 100% | [4] 97.1% | [5] 111% | [6] 107% | [7] 103% | [8] 101% | [9] 101% | [10] 103% | [11] 96.3% | [12] 90.9% | [13] 94.3% | [14] 100% | [15] 92.9% | [16] 95.2% | [17] 90.1% | [18] 116% | [19] 102%

Cc1ccc(Cl)cc1NC(=O)c1cc2ccccc2cc1O
inactive: [14] 22.8%
active: [1] 7.76% | [2] -33.7% | [3] -32.6% | [4] -56.8% | [5] -15.6% | [6] 9.58% | [7] -9.44% | [8] -0.708% | [9] -7.13% | [10] 2.88% | [11] 8.41% | [12] 7.43% | [13] -14.3% | [15] -12.6% | [16] -74.4% | [17] -11.5% | [18] 3.41% | [19] 9.98%

COc1ccc2nc(NNC(=O)c3cnccn3)c3cccn3c2c1
inactive: [5] 41.2% | [12] 10% | [13] 25.3% | [15] 16.5% | [19] 11.7%
active: [1] 1.09% | [2] 4.97% | [3] -6.33% | [4] 5.83% | [6] 9.31% | [7] 2.1% | [8] -19.7% | [9] -8.01% | [10] -37.5% | [11] -19.5% | [14] 6.9% | [16] 0.958% | [17] -34.2% | [18] -36.3%

O=S(=O)(Nc1cccc(Cl)c1)c1ccc(-c2cnc(C3CC3)o2)cc1
inactive: [1] 20.4% | [3] 58.2% | [4] 23.3% | [5] 13.8% | [6] 51% | [7] 15.5% | [9] 63.8% | [10] 16.2% | [11] 23.9% | [14] 24.1% | [16] 16.4% | [17] 29.2% | [18] 35.4% | [19] 68.4%
active: [2] 9.52% | [8] -0.0211% | [12] 3.59% | [13] -25.8%

Source: PubChem BioAssay (NCI)
